Records with an inconclusive call do not appear. The source made the active and inactive calls. Calls come from the whole dose curve; as a rule, active = well fitted cell-killing curve with a large enough effect; inconclusive = small, poorly fitted or top-dose-only effect; inactive = flat fitted curve, though single readings scatter.
Potency is the fitted concentration of half-maximal effect.

This test in a line: qHTS of pediatric cancer cell lines to identify multiple opportunities for drug repurposing: Primary screen for BT-37 cells (AID 1347094). The following applies: BT-37 viability, CellTiter-Glo luminescence, 48 h; series mostly up to 57.3 µM. The source says: Drug repurposing or repositioning has been offered as a strategy for drug development in oncology programs. This approach has special potential for childhood cancers and other rare or orphan diseases, where the expected return on new drug development has been a disincentive to pharmaceuticals. […] In this project we exploit the poly-pharmacology of drugs to discover new indications via phenotypic screening of a panel of 19 well-characterized cell lines derived from solid tumors seen in children and adolescents. The goal is to identify approved drugs with previously unrecognized anticancer properties that has the potential to reveal new mechanisms and biological processes involved in carcinogenesis or drug resistance. We employed a titration-based paradigm (quantitative high-throughput screening or qHTS), where all compounds were tested at multiple concentrations for their effect on cell viability. Concentration-response curves (CRCs) were derived directly from the primary screen, and both potency and efficacy values were used to identify compounds with robust bioactivity profiles. We screened the NIH Chemical Genomics Center (NCGC) Pharmaceutical Collection (NPC) and Mechanism Interrogation Plate (MIPE) small molecule collections of approved and investigational compounds against these cell lines; and measured metabolically active cells after 48 hours of compound treatment as a proxy for cell viability. […] Assay Submitter: Nathalia J. Martinez, National Center for Advancing Translational Sciences, National Institutes of Health, Rockville, MD, USA; email: natalia.martinez@nih.gov Shen, M et al. Quantitative high-throughput phenotypic screening of pediatric cancer cell lines identifies multiple opportunities for drug repurposing. Oncotarget 2017 Dec 19;9(4):4758-4772. PMID 29435139.
The cells were obtained from University of North Carolina (UNC), Pediatric Preclinical Testing Program (PPT), and Coriell Institute (CI). qHTS cell viability assay: Cells were assayed in growth media at a density of 500-1,000 cells/well. Five microliters of cells were dispensed into 1,536-well, white, solid-bottom, TC-treated plates (Greiner Bio One) using a multidrop dispenser and incubated at 37 degrees C, 5% CO2, under a humidified atmosphere for 5 hours. Twenty-three nanoliters of compounds and controls (neutral control DMSO or positive control bortezomib at final concentration of 2.3 µM) were subsequently transferred by Kalypsys pintool. For primary screens, the MIPE collection was tested at 11-point dilutions (final concentrations range from 0.78 nM to 46 µM) and the NPC collection at 8-point dilutions (final concentrations range from 0.59 nM to 46 µM). Compounds tested in follow-up screens were assayed at 11-point dilutions. Cells were incubated for 48 hours, followed by addition of 3 µL of CellTiter-Glo (Promega). After a 15 min incubation at room temperature, samples were analyzed for luminescence intensity using a ViewLux High-throughput CCD imager equipped with clear filters.
For the compound `O=C(CN1C(=O)C2(CCCC2)NC[C@H]1c1cc(F)cc(F)c1)Nc1ccc2c(c1)C[C@@]1(C2)C(=O)Nc2ncccc21`, the Potency entry is “inactive”.

For `CCN(CC)CCNC(=O)c1c(C)[nH]c(C=C2C(=O)Nc3ccc(F)cc32)c1C`, the Potency is 17.7 µM (active). The value for `NC(=O)Nc1cc(-c2ccc(CN3CCOCC3)cc2)sc1C(N)=O` was 21.7 µM (active). The value for `C[C@@]12C(=O)OC(=O)[C@@]1(C)C1CCC2O1` was 2.17 µM (active); that for `CN[C@H](CC(C)C)C(=O)N[C@H]1C(=O)N[C@@H](CC(N)=O)C(=O)N[C@@H]2C(=O)N[C@H]3C(=O)N[C@H](C(=O)N[C@H](C(=O)O)c4cc(O)cc(O)c4-c4cc3ccc4O)[C@H](O)c3ccc(c(Cl)c3)Oc3cc2cc(c3O[C@@H]2O[C@H](CO)[C@@H](O)[C@H](O)[C@@H]2O[C@H]2C[C@](C)(N)[C@H](O)[C@H](C)O2)Oc2ccc(cc2Cl)[C@H]1O` was “inactive”; that for `C[C@H](CCC(=O)O)[C@H]1CCC2C3C[C@H](O)[C@@H]4C[C@H](O)CC[C@]4(C)C3CC[C@@]21C` (stereo not given in full) was “inactive”.

Take `O=C1NC(=O)[C@@H](c2cn3c4c(cccc24)CCC3)[C@H]1c1c[nH]c2ccccc12`: the Potency is 2.17 µM (active). The value for `CC(C)OC(=O)[C@H](C)N[P@](=O)(OC[C@H]1O[C@@H](n2ccc(=O)[nH]c2=O)[C@](C)(F)[C@H]1O)Oc1ccccc1` was “inactive”; that for `C#C[C@]1(O)CC[C@@H]2[C@@H]3CCC4=CC(=O)CC[C@@H]4[C@H]3CC[C@@]21CC` was “inactive”. As to `COc1cc(C=CC(=O)CC(=O)C=Cc2ccc(O)c(OC)c2)ccc1O`, the Potency was 31.4 µM (active). The value for `C=CCNC1=C2C[C@@H](C)C[C@H](OC)[C@@H](O)[C@@H](C)C=C(C)[C@H](OC(N)=O)[C@@H](OC)C=CC=C(C)C(=O)NC(=CC1=O)C2=O` was 0.193 µM (active); that for `C=CC1=C(C(=O)O)N2C(=O)[C@@H](NC(=O)C(=NO)c3csc(N)n3)[C@H]2SC1` was “inactive”; that for `COC(=O)C=CC(=O)OC` was “inactive”. As to `COc1ccc(C=Cc2cc(OC)c(OC)c(OC)c2)cc1NC(=O)[C@H](N)CO`, the Potency was 0.0172 µM (active). Turning to `CCC[C@H]1C[C@H](C(=O)N[C@@H]([C@@H]2O[C@@H](SC)[C@@H](O)[C@@H](O)[C@@H]2O)[C@H](C)Cl)N(C)C1`, the Potency entry was “inactive”. With `Cc1cnc(Nc2ccc(CN3CCOCC3)cc2)nc1Nc1cccc(S(=O)(=O)NC(C)(C)C)c1`, the Potency is 17.2 µM (active). Regarding `CC(=O)NCC(=O)N1[C@H]2CC[C@H]1c1cc(Nc3ncc(C(F)(F)F)c(NC4CCC4)n3)ccc12`, the Potency is 24.3 µM (active). The value for `Nc1ccn(C2CO[C@H](CO)O2)c(=O)n1` (stereo not given in full) was “inactive”; that for `O=C1NC(=O)C(=Cc2ccc3nccc(-c4ccncc4)c3c2)S1` was 0.432 µM (active); that for `C=CC(=O)Nc1cccc(Nc2nc(NC3CCC(N(C)C)CC3)nc3c2ncn3C(C)C)c1` (stereo not given) was 0.0968 µM (active). The value for `COc1ccc2cc([S+]([O-])Cc3ncc(C)c(OC)c3C)nc2c1` was “inactive”; that for `CN[C@@H]1C[C@H]2O[C@@](C)([C@H]1OC)n1c3ccccc3c3c4c(c5c6ccccc6n2c5c31)C(=O)N[C@H]4O` was 6.85 µM (active); that for `OCCNC1CCCc2c1[nH]c1ccc(-c3ccccc3)cc21` (stereo not given) was 24.3 µM (active).

Regarding `CC(=O)O[C@H]1C[C@@H]2CC[C@H]3[C@H]4C[C@H]([N+]5(C)CCCCC5)[C@@H](OC(C)=O)[C@@]4(C)CC[C@@H]3[C@@]2(C)C[C@H]1[N+]1(C)CCCCC1`, the Potency entry was “inactive”. The value for `Nc1nc2c(c(=O)[nH]1)N(C=O)[C@H](CNc1ccc(C(=O)N[C@@H](CCC(=O)O)C(=O)O)cc1)CN2` was 9.68 µM (active). The value for `CC(C)(O)Cn1c(NC(=O)c2ccc(-c3cn[nH]c3)s2)nc2cc(CN3CCOCC3)ccc21` was 1.09 µM (active); that for `CC(=O)N1CCN(c2ccc(OCc3nn(C)c(C)c3-c3cccc4c(CCCOc5cccc6ccccc56)c(C(=O)O)n(Cc5cccnc5)c34)cc2)CC1` was 0.485 µM (active); that for `COc1ccc(S(=O)(=O)Nc2cc(-c3c(O)ccc4ccccc34)c(O)c3ccccc23)cc1` was 24.3 µM (active). The value for `Cn1cc(C2=C(c3c4n(c5ccccc35)CCC(CN)C4)C(=O)NC2=O)c2ccccc21` (stereo not given) was 27.3 µM (active); that for `c1cc(CN2CCCNCCNCCCNCC2)ccc1CN1CCCNCCNCCCNCC1` was “inactive”. `COc1ccc(S(=O)(=O)Nc2cccnc2Nc2ccc(O)cc2)cc1`: the Potency was 0.344 µM (active). The value for `CCCCOc1ccc(C(=O)Nc2ccc(F)cc2F)cc1` was “inactive”; that for `Oc1cc(-c2nc(-c3ccccc3)[nH]c2-c2ccncc2)ccc1Cl` was 3.85 µM (active); that for `C[C@H](NC(=O)[C@@H](O)c1cc(F)cc(F)c1)C(=O)N[C@@H]1C(=O)N(C)c2ccccc2-c2ccccc21` was “inactive”. The value for `CN[C@H]1[C@@H](O)[C@@H]2O[C@@H]3O[C@H](C)CC(=O)[C@]3(O)O[C@@H]2[C@@H](NC)[C@H]1O` was 9.68 µM (active); that for `C[C@H]1[C@@H](OC(=O)CCC(=O)O)O[C@@H]2O[C@@]3(C)CC[C@@H]4[C@H](C)CC[C@@H]1[C@@]24OO3` was 3.85 µM (active); that for `c1ccc2c(Oc3nc(Nc4ccc(N5CCOCC5)cc4)c4ncn(C5CCCCC5)c4n3)cccc2c1` was “inactive”. The value for `CCC(C(=O)O)C1CCC(C)C(C(C)C(O)C(C)C(=O)C(CC)C2OC3(C=CC(O)[C@@]4(CC[C@](C)(C5CC[C@@](O)(CC)C(C)O5)O4)O3)C(C)CC2C)O1` (stereo not given in full) was 0.611 µM (active); that for `C[C@H](NCc1ccc2c(c1)nc(NC(=O)c1ccc(-c3cn[nH]c3)s1)n2CCc1ccccc1)C(C)(C)C` was 1.37 µM (active).

For the compound `C=CC(=O)Nc1ccc2ncnc(Nc3ccc(OCc4cccc(F)c4)c(Cl)c3)c2c1`, the Potency is 0.0153 µM (active).

These data come from PubChem BioAssay (NCATS).
